LmPK inh = inhibitors of Leishmania mexicana pyruvate kinase; Q27686; purified LmPK, Kinase-Glo ATP luminescence, 1 h; Potency, µM (series often up to 57.5 µM), for the others: at the highest dose activity change, negative = inhibition, hits mostly inhibitors; 290,000 tested, 0.37% active; AID 1721; further: potency means the concentration at half of the fitted maximal effect
Target sequence (Q27686 whole entry, looked up): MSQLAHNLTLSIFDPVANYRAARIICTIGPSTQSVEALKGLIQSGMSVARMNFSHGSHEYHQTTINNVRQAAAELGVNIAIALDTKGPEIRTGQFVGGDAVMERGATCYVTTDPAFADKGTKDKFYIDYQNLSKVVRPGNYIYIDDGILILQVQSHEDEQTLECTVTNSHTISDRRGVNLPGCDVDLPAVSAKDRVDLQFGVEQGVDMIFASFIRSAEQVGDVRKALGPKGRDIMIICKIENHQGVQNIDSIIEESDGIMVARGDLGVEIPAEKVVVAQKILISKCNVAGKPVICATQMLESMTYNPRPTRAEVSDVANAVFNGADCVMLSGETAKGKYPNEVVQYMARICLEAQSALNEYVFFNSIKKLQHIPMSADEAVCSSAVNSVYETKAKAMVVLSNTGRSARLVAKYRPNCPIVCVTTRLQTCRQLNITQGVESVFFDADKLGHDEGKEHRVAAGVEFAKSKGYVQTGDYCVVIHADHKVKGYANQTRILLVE
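qHTS format; LmPK 0.1 nM; substrates PEP 0.5 mM and ADP 0.1 mM. One-hour room-temperature incubation, then coupled luciferase luminescence; 0.5 nM enzyme wells mark activation.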
Vaccinia mCherry = inhibitors of vaccinia virus infection (mCherry reporter signal) | 310,000 tested, 0.63% active | Potency, µM (series often up to 36.5 µM), for the others: at the highest dose activity change, negative = inhibition, usual class: inhibitors | Vaccinia virus mCherry reporter infection, fluorescence; calls by dose curve; tested in A549 cells; further: potency means the concentration at half of the fitted maximal effect; nearly all actives have a fitted effect of over 35% in size
TbPYK inhibitor = inhibitors of Trypanosoma brucei pyruvate kinase. TbPYK enzyme, Kinase-Glo Plus ATP luminescence, 45 min. Potency, µM (doses to about 76.8 µM), for the others: at the top dose activity, negative = inhibition, hits mostly inhibitors. Q57TT1. 410,000 tested, 0.12% active; further: potency means the concentration at half of the fitted maximal effect; nearly all actives have a fitted effect of over 50% in size
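Luminescent Kinase-Glo Plus end-point after 45 min room-temperature reaction of T. brucei pyruvate kinase started with 130 uM ADP (final). Buffer TEA 50 mM pH 7.2 with KCl, MgCl2, BSA, Tween-20; titration-based qHTS with fitted concentration-effect curves.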
HCMV inh = human cytomegalovirus inhibition. HFF cells, HCMV-luciferase reporter, 72 h; active compounds read low. activity change, negative = inhibition, % at 57.5 µM. 410,000 tested, 4.5% active. AID 1259415; in the data active means activity change below about -60%; inconclusive means no clear call, values can overlap the other calls; inactive means above about -39%
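Inhibition of viral replication was scored as loss of reporter luminescence in HFFs infected with HCMV-luciferase (MOI 1 PFU/cell) for 72 h; compounds tested at 2 doses, normalized to buffer and Salinomycin controls.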
Vaccinia Venus = vaccinia inhibition (Venus reporter) | Vaccinia virus Venus reporter expression, fluorescence | Potency, µM (highest dose often 36.5 µM), without a hit: at the top dose activity change, negative = inhibition, hits mostly inhibitors | 330,000 tested, 0.46% active; calls by dose curve; tested in A549 cells; further: potency means the concentration at half of the fitted maximal effect; nearly all actives have a fitted effect of over 30% in size
Active calls of the source: *; i = inactive; ? = inconclusive; · = not tested or not shown; + = active, no number; ! = not confirmed by another sample; [ ] = dose if it differs, or a comment. Shown are actives, neighbours in structure and some others; about 5% of the full set was active somewhere. Unless noted, the call rests on the fitted dose curve; in most records, active means well fitted curve in the direction sought with a large enough effect; inconclusive means small, poorly fitted or top-dose-only effect, or another doubt; inactive means no such curve, though single readings can be large; an effect the other way counts as inactive or inconclusive. On the % scale 0 is the no-effect control and ±100 the full control effect.

SMILES	LmPK inh	Vaccinia mCherry	TbPYK inhibitor	HCMV inh	Vaccinia Venus
COC(=O)c1scc(C#N)c1N/N=C(\C#N)S(=O)(=O)c1ccc(Cl)cc1	5.9%	i[7.34 µM]	-1.3%	-96.6*	-2.7%[7.34 µM]
CCC(=O)N(Cc1ccco1)c1nc(-c2ccccc2)cs1	-2.9%	·	·	-4.9	·
CSc1ncc(Cl)c(C(=O)N(Cc2ccc(N(C)C)cc2)Cc2ccco2)n1	·	-13.4%	1.5%	-17.1	8.0%
O=C1[C@@H]2Cc3c([nH]c4ccccc34)C(c3cccc(Br)c3)N2C(=O)CN1C1CCN(Cc2ccccc2)CC1 (stereo partly specified)	-0.7%	?	-2.0%	3.7	?
CC(=O)OC1C(=O)OCC23CCC4(C)OC4C2OC2CC(OC(=O)C=CC=CC(=O)OCCC1C)C3(C)C21CO1 (stereo unspecified)	·	·	0.4%	-96.4*	·
Cn1nnc(NC(=S)NC(=O)c2ccc3ccccc3c2)n1	·	-2.9%	-14.1%	-67.2*	-12.8%
Cc1ccc(N2C(=O)/C(=C/N3CCN(C(=O)c4ccco4)CC3)C(=O)NC2=S)cc1C	5.8%	·	-14.9%	-101.0*	-0.1%
CC(=O)Nc1ccc(Oc2ncccn2)cc1	0.1%	·	-4.7%	·	14.2%
CSc1ncc2c(n1)-c1cc(C)ccc1SC2	6.2%	-5.7%	-0.7%	-98.1*	-18.7%
CC(=O)N1CCCc2cc(S(=O)(=O)N3CCCC(C(=O)N4CCN(c5cc(C)ccc5C)CC4)C3)ccc21 (stereo unspecified)	14.2%	-16.3%	2.0%	-77.6*!	-18.1%
CCOC(=O)c1sc(NC(=O)Nc2ccccc2)cc1C	-11.0%	15.8µM*	-0.6%	-24.3	12.6µM*
Cc1cccc(NC(=O)C(Cc2ccccc2)N2Cc3ccccc3C2=O)c1C (stereo unspecified)	·	i	-8.5%	-23.2	-9.4%
O=C1[C@@H]2Cc3c([nH]c4ccccc34)C(c3ccccc3)N2C(=O)CN1C1CCN(Cc2ccccc2)CC1 (stereo partly specified)	0.0%	?	5.6%	-76.0*	?
CCCNC(=O)NS(=O)(=O)c1ccc(Cl)cc1	4.5%	-17.9%	0.0%	55.0	-5.7%
CCc1ccccc1NS(=O)(=O)c1ccc2c(c1)CCN2C(=O)C1CC1	·	-5.2%	-2.3%	3.4	-11.5%
COc1ccc(CC(N)c2csc(NC(=O)C(c3ccccc3)c3ccccc3)n2)cc1 (stereo unspecified)	·	-26.6%	4.5%	-64.8*	-20.2%
COc1ccc(NC(=O)CC2SC(=O)NC2=O)cc1 (stereo unspecified)	3.2%	-10.1%	-1.4%	-66.8*	2.5%
COCCNc1nc(-c2ccc(OC)cc2)c(-c2ccc(OC)cc2)s1	2.7%	·	-2.8%	-68.9*	·
COc1ccc(-c2cncnc2-c2ccc(OC)cc2O)cc1	3.0%	·	5.3%	-63.8*	·
Cn1c(CCN2CCN(c3ccccn3)CC2)nc2cc(NS(=O)(=O)c3ccccc3)ccc21	-2.3%	·	3.3%	+	·
COc1ccc([N+](=O)[O-])cc1Nc1ncnc2ccccc12	-1.7%	·	1.6%	-61.9*	·
CN(C)Cc1ccccc1	·	·	2.8%	-1.2	·
O=C(O)C1C2C=CC3(O2)C1C(=O)N1c2ccccc2COC13 (stereo unspecified)	-6.2%	·	0.2%	27.0	-0.2%
CCCCCCCCCCCC(=O)[O][Sn]([CH2]CCC)([CH2]CCC)[O]C(=O)CCCCCCCCCCC	·	·	-14.3%	·	·
Cc1ccc(CNC(=O)Nc2nnc([C@@H]3C[C@H](O)[C@@H](CO)O3)s2)cc1	·	8.6%	-3.5%	0.0	5.2%
SMILES	LmPK inh	Vaccinia mCherry	TbPYK inhibitor	HCMV inh	Vaccinia Venus
COc1ccc(S(=O)(=O)NC(=O)C2(C)CCN2C(=O)Cc2cccc3ccccc23)cc1 (stereo unspecified)	·	31.8%	-3.5%	24.2	0.4%
COc1nc2ccccc2c(=O)n1-c1ccc(Cl)cc1	-0.4%	-10.2%	-11.4%	-61.4*	-11.6%
COC(=O)CCc1sc(Nc2ccc(OC)cc2)nc1-c1ccc(OC)cc1	·	i	0.7%	17.8	-14.5%
COc1cc2c(cc1OC)C(c1ccccc1)N(C(=O)CCl)CC2 (stereo unspecified)	-0.6%	-8.7%	2.2%	-99.3*	3.8%
COc1ccc(C(=O)Nc2ccc3nc(N4CCOCC4)sc3c2)cc1OC	·	·	-3.3%	87.6	·
NC(=O)C1(N2CCCCC2)CCN(C(=O)CSc2nc(C(F)(F)F)cc(=O)[nH]2)CC1	-7.3%	·	-9.0%	-64.8*	-12.2%
CCN(C(C)=O)c1cccc2ccccc12	6.5%	·	-4.5%	·	-17.8%
Cc1nn(-c2ccccc2)c2nc(C3CC3)cc(C(=O)Nc3cccc(F)c3)c12	·	-26.2%	-6.3%	-66.6*	-28.0%
Cc1cccc(-n2c(-c3ccco3)nc3ccccc3c2=O)c1C	2.3%	i	3.0%	-75.7*	-11.9%
CCc1ccc(-n2c(N3CCN(c4cccc(Cl)c4)CC3)nc3ccccc3c2=O)cc1	·	-12.5%	4.7%	-14.2	-20.4%
COc1cccc(OC)c1OCCN1CCC(C(=O)NC(c2ccc3c(c2)OCO3)c2ccccn2)CC1 (stereo unspecified)	·	12.1%	1.0%	-60.6*	-18.8%
CC(NC(=O)N1CC1(C)C)c1ccccc1 (stereo unspecified)	·	i	-4.8%	71.8	-2.2%
c1ccc(N2CCN(c3nc(-c4ccccn4)nc4ccccc34)CC2)cc1	4.8%	?	-20.3%	-99.4*	?
Cc1cc(Cl)c(S(=O)(=O)Nc2ccc3c(c2)OCCO3)cc1OCC(=O)NC1CCCCC1	5.6%	·	-14.0%	-69.8*	·
Cc1ccc2c(c1)N(CCCC(=O)NCC1COc3ccccc3O1)C(=O)CO2 (stereo unspecified)	3.5%	·	-5.1%	-2.0	·
Cc1cc(Cl)c(S(=O)(=O)Nc2ccon2)cc1OCC(=O)NC1CCCCC1	3.8%	-12.2%	-11.4%	13.8	0.3%
COc1ccc(Cl)cc1NC(=O)CC(=O)Nc1cc(Cl)ccc1OC	4.9%	-10.1%	6.5%	-26.0	-23.3%
Cc1ccc(C)c(N2CCN(S(=O)(=O)c3ccc4c(c3)CCCN4C(=O)C3CCC3)CC2)c1	·	-16.9%	7.9%	-8.7	-15.4%
Cc1cccc(C)c1NS(=O)(=O)c1ccc(NC(=O)c2ccc(Cl)c([N+](=O)[O-])c2)cc1	0.9%	?	1.3%	-65.7*	?
Cc1cc(C)c[n+](CC(=O)c2ccc(-c3ccccc3)cc2)c1	-0.7%	-18.7%	-8.9%	-76.5*	-21.1%
COc1ccc(-c2csc(N(CCCN(C)C)C(=O)c3ccccc3F)n2)cc1	2.3%	·	9.1%	-11.2	·
Cc1ccc(S(=O)(=O)NCC(c2ccco2)N2CCc3ccccc3C2)cc1 (stereo unspecified)	·	-12.4%	1.8%	-14.5	-22.8%
CCc1nc2ccccc2nc1N1CCN(S(=O)(=O)c2ccccc2)CC1	1.4%	-1.1%	-5.1%	-68.5*	14.6%
Cc1cc(C(=O)CSc2nnc(-c3cccc(F)c3)n2N)c(C)n1Cc1ccc2c(c1)OCO2	6.7%	·	4.9%	-83.5*	·

Screening data (PubChem)
